Source: PubChem BioAssay (National Center for Advancing Translational Sciences (NCATS))
Shiga inhibitor: blocks Shiga toxin action in Vero cells; Vero cells, Shiga toxin protein synthesis inhibition reporter; inhibition, % at 38.7 µM; actives 9.2% (n = 290,000); in the data active = inhibition mostly above about 28%, no sharp cut-off; inactive = mostly below about 43%
SARS PLpro yeast: blocks SARS-CoV papain-like protease in a yeast assay | AID 485353 | S. cerevisiae expressing SARS-CoV PLpro, growth rescue | actives 0.19% (n = 330,000) | Potency, µM (doses to about 32.9 µM), hits mostly activators; calls by dose curve; note: nearly all actives have a fitted effect of over 55% in size
Pf growth 96h: inhibits malaria parasite growth, 96 h; Potency, µM (series often up to 28.7 µM), usual class: inhibitors; actives 6.9% (n = 320,000); P. falciparum luciferase reporter growth, 96 h
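Two-generation exposure (96 h) targets delayed-death phenotype. Reporter parasites carrying integrated firefly luciferase, in red cells at 2% hematocrit and 0.05% parasitemia final, kept at 37 C, 5% CO2; luminescence loss indicates inhibition.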
Pf growth 48h: inhibits P. falciparum growth in the first generation, 48 h. P. falciparum luciferase growth in erythrocytes, 48 h. Potency, µM (highest dose often 28.7 µM), actives largely listed as inhibitors. actives 5.9% (n = 310,000). AID 504832
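Parasite viability was followed by luminescence of a genomically integrated firefly luciferase. Cultures held 0.1% parasitemia at 2% hematocrit (final), incubated under 5% CO2 at 37 C.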
AMA1 RON2 block: disrupts binding of P. falciparum AMA1 to RON2 | Potency, µM (titrated, usually from 58.2 µM), actives largely listed as inhibitors | actives 0.2% (n = 360,000) | AlphaScreen AMA1-biotinylated RON2 peptide binding; note: nearly all actives have a fitted effect of over 45% in size
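AMA1 (3D7) with his tag at 25 nM final met compounds first, then biotinylated RON2 peptide at 25 nM; detection used donor plus acceptor beads, 10 µg/mL apiece, read by AlphaScreen after 30 min at room temperature.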
Cycloheximide cs: counter-screen for Shiga toxin inhibitors: cycloheximide protein synthesis inhibition | cell reporter, cycloheximide protein synthesis inhibition counterscreen | max response, % | actives 12% (n = 300,000); in the data active = max response mostly above about 13%, no sharp cut-off; inactive = mostly below about 14%; note: read at 38.3 µM for the half of the compounds with a filed dose
Numbers stand for hits; [ ] = another dose, or the depositor's remark. Only some compounds are listed: those with a hit (about 19% of all), similar ones and a draw of the others. Unless noted, calls come from the whole dose curve; as a rule, active = well fitted curve in the direction sought with a large enough effect; inconclusive = small, poorly fitted or top-dose-only effect, or another doubt; inactive = no such curve, though single readings can be large; an effect the other way counts as inactive or inconclusive.

How did O=C(O)Cc1sc(Nc2cccc3ccccc23)nc1-c1ccc(Cl)cc1 do in these assays?
Shiga inhibitor: inactive; SARS PLpro yeast: inactive; Pf growth 96h: inactive; Pf growth 48h: inconclusive; AMA1 RON2 block: inactive; Cycloheximide cs: 20

What do the screens show for `COCCNC(=O)c1nc2c(nnn2Cc2cc(C)ccc2C)c(=O)[nH]1`?
Shiga inhibitor: inactive; SARS PLpro yeast: inconclusive; Pf growth 96h: 9.3µM; Pf growth 48h: inactive; AMA1 RON2 block: inactive; Cycloheximide cs: inactive

What do the screens show for `O=S(=O)(c1ccccc1)N1CCN(S(=O)(=O)c2ccc3c(c2)OCCO3)CC1`?
Shiga inhibitor: inactive; Cycloheximide cs: inactive

How did O=C(NCC(c1cccs1)N1CCOCC1)c1cc2ccccc2o1 (stereo not given) do in these assays?
Shiga inhibitor: inactive; SARS PLpro yeast: inactive; Pf growth 48h: inconclusive; AMA1 RON2 block: inactive; Cycloheximide cs: inactive

Results for O=C(Nc1ccc([N+](=O)[O-])cn1)C1CC2CCC1C2 (stereo not given) ?
Shiga inhibitor: 17; SARS PLpro yeast: inactive; Pf growth 96h: inactive; Pf growth 48h: inactive; AMA1 RON2 block: inactive; Cycloheximide cs: inactive

Results for C[C@H](CO)N1C[C@H](C)[C@@H](CN(C)S(C)(=O)=O)Oc2ccc(NC(=O)CCN3CCOCC3)cc2C1=O ?
SARS PLpro yeast: inactive; AMA1 RON2 block: inactive

What do the screens show for `O=C(Nc1cccc(F)c1)c1cc(S(=O)(=O)N2CCOCC2)cs1`?
Shiga inhibitor: inactive; SARS PLpro yeast: inactive; Pf growth 96h: inactive; Pf growth 48h: inactive; AMA1 RON2 block: inactive; Cycloheximide cs: inactive

How did Cc1cccc(C)c1NC(=O)c1ccc(OCc2c(C)noc2C)cc1 do in these assays?
SARS PLpro yeast: inactive; AMA1 RON2 block: inactive

How did COc1cc(NC(=O)Nn2cnnc2)cc(OC)c1OC do in these assays?
Shiga inhibitor: inactive; SARS PLpro yeast: inactive; Pf growth 96h: inactive; Pf growth 48h: inactive; AMA1 RON2 block: inactive; Cycloheximide cs: inactive

What do the screens show for `CCN1CCN(c2ncc(C(=O)Nc3cc(Cl)ccc3OC)c3ccccc23)CC1`?
Shiga inhibitor: inactive; SARS PLpro yeast: inactive; Pf growth 96h: inactive; Pf growth 48h: inconclusive; AMA1 RON2 block: inconclusive; Cycloheximide cs: inactive

Results for Cc1ccc(NC(=O)/C=C/c2cccc([N+](=O)[O-])c2)nc1 ?
Shiga inhibitor: inactive; SARS PLpro yeast: inactive; Pf growth 96h: inactive[5.75 µM]; Pf growth 48h: inactive; AMA1 RON2 block: inactive; Cycloheximide cs: inactive

What do the screens show for `Ic1ccc(N2CCN(Cc3c[nH]c4ncccc34)CC2)cc1`?
Pf growth 96h: inconclusive; Pf growth 48h: inconclusive; AMA1 RON2 block: inactive

What do the screens show for `CCCCC(=O)Nc1cccc(-c2nc3ncccc3o2)c1C`?
Shiga inhibitor: inactive; SARS PLpro yeast: inactive; Pf growth 96h: inactive; Pf growth 48h: inactive; AMA1 RON2 block: inactive; Cycloheximide cs: 15

How did Cc1ccc(O)c(NC(=O)c2ccc3c(c2)C(=O)N(CC(C)C)C3=O)c1 do in these assays?
SARS PLpro yeast: inactive; Pf growth 96h: inconclusive; Pf growth 48h: inactive; AMA1 RON2 block: inactive; Cycloheximide cs: 33

What do the screens show for `Nc1c(-c2cccs2)cnn1-c1nc(-c2ccc(Cl)cc2Cl)cs1`?
Shiga inhibitor: inactive; SARS PLpro yeast: inactive; Pf growth 96h: inconclusive; Pf growth 48h: inactive; AMA1 RON2 block: inactive; Cycloheximide cs: inactive

How did CCN1CCc2c(sc(NC(=O)CSc3ccccc3)c2-c2nc3ccccc3s2)C1 do in these assays?
Shiga inhibitor: inactive; Cycloheximide cs: inactive

How did C/C(=N\NC(=S)Nc1cccc(C)c1)c1ccco1 do in these assays?
Shiga inhibitor: inactive; SARS PLpro yeast: inactive; Pf growth 96h: inactive; Pf growth 48h: inconclusive; AMA1 RON2 block: inactive; Cycloheximide cs: inactive

Results for O=S(=O)(c1ccc(Cl)c(NC(=S)N/N=C/c2c(F)cccc2F)c1)N1CCOCC1 ?
Shiga inhibitor: inactive; SARS PLpro yeast: inactive; Pf growth 96h: inconclusive; Pf growth 48h: inactive; AMA1 RON2 block: inactive; Cycloheximide cs: inactive

Results for C[C@@H]1CN([C@H](C)CO)S(=O)(=O)c2ccc(Br)cc2O[C@H]1CN(C)C(=O)Nc1ccccc1 ?
AMA1 RON2 block: inactive

Results for CCS(=O)(=O)Nc1ccc(C2=NN(C(=O)c3ccccc3)C(c3cccs3)C2)cc1 (stereo not given) ?
Shiga inhibitor: inactive; SARS PLpro yeast: inactive; Pf growth 96h: inconclusive; Pf growth 48h: inconclusive; AMA1 RON2 block: inactive; Cycloheximide cs: inactive

What do the screens show for `CCCCCCCCN1C(=O)[C@H](CC(=O)NCCCN2CCCC2=O)C[C@@]2(C(=O)OC)CC(C)(C)CC=C12`?
AMA1 RON2 block: inactive

What do the screens show for `COc1ccc(Cl)cc1NC(=O)CN(C)C(=O)c1ccc(N2CCCCC2)c([N+](=O)[O-])c1`?
Pf growth 96h: inconclusive; Pf growth 48h: 13µM; AMA1 RON2 block: inactive

What do the screens show for `O=S(=O)(NC1CCCCC1)c1ccc(Cl)nc1`?
Shiga inhibitor: inactive; SARS PLpro yeast: inactive; Pf growth 96h: inactive; Pf growth 48h: inactive; AMA1 RON2 block: inactive; Cycloheximide cs: inactive

Results for CS(=O)(=O)N(CC(=O)Nc1ccccc1C(=O)N1CCCC1)c1ccccc1Br ?
Shiga inhibitor: inactive; SARS PLpro yeast: inconclusive; Pf growth 96h: inconclusive; Pf growth 48h: inactive; AMA1 RON2 block: inactive; Cycloheximide cs: inactive

What do the screens show for `CC(C)(C)c1cc(-c2n[nH]c(=S)n2-c2ccccc2F)n[nH]1`?
Shiga inhibitor: 74; SARS PLpro yeast: inactive; Pf growth 96h: inactive; Pf growth 48h: inactive; AMA1 RON2 block: inactive; Cycloheximide cs: 40

What do the screens show for `S=C(N/N=C/c1ccc2ncccc2c1)Nc1cccnc1`?
Shiga inhibitor: inactive; SARS PLpro yeast: inactive; Pf growth 96h: inactive; Pf growth 48h: inactive; AMA1 RON2 block: inactive; Cycloheximide cs: 23

How did CCOC(=O)c1cnc(Nc2nc3ccccc3o2)nc1C do in these assays?
Shiga inhibitor: 67.7; SARS PLpro yeast: inactive; Pf growth 96h: inactive; AMA1 RON2 block: inactive; Cycloheximide cs: 35.8

How did Cc1cc(=O)[nH]c(N/N=C/c2sccc2C)n1 do in these assays?
Shiga inhibitor: 80.9; SARS PLpro yeast: inactive; Pf growth 96h: inconclusive; Pf growth 48h: inactive; AMA1 RON2 block: inactive; Cycloheximide cs: 47.4

Results for COc1ccc(CNc2ccc(C)c(C)c2)cc1 ?
Shiga inhibitor: 56.9; SARS PLpro yeast: inactive; Pf growth 96h: inactive; Pf growth 48h: inactive; AMA1 RON2 block: inactive; Cycloheximide cs: 40.9

Results for O=C(Cc1nc2ccccc2[nH]c1=O)c1ccccc1 ?
Shiga inhibitor: 69; SARS PLpro yeast: inactive; Pf growth 96h: inactive; Pf growth 48h: inactive; AMA1 RON2 block: inactive; Cycloheximide cs: 51
